Screening data (PubChem BioAssay)
TDP1 cell CPT: qHTS for Inhibitors of human tyrosyl-DNA phosphodiesterase 1 (TDP1): qHTS in cells in presence of CPT; chicken DT40 Tdp1-/-;hTDP1 cells + 20 nM CPT, ATP luminescence, 48 h; Potency, µM (top dose mostly 46.2 µM), for the others: at the top dose activity change, negative = growth inhibition, hits mostly inhibitors; 420,000 compounds, 12% hits; AID 686979, 2013; further: nearly all actives have a fitted effect of over 55% in size
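Chicken DT40 Tdp1-/- cells stably complemented with human TDP1 were seeded at 400 cells/well in medium containing 20 nM camptothecin, exposed to pin-transferred compounds, and grown at 37 °C for at least 48 hr. Viability was read as ATP luminescence.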
KB-V1 cytotox: qHTS assay for MDR1-selective chemotherapeutics: Primary screen using the drug-selected MDR subline cells KB-V1; Potency, µM (titrated, usually from 46.1 µM), most hits filed as cytotoxic; 400,000 compounds, 3.4% hits; KB-V1 MDR cells viability, CellTiter-Glo, 72 h; further: nearly all actives have a fitted effect of over 60% in size
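In this primary screen, KB-V1 cells overexpressing P-gp are incubated with library compounds (lowest to highest concentration) for 72 h at 37 degrees C before a luminescent ATP viability read.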
HT1080NT lethal: qHTS for induction of synthetic lethality in tumor cells producing 2HG: qHTS for the HT-1080-NT fibrosarcoma cell line | HT-1080-NT fibrosarcoma viability, CellTiter-Glo ATP luminescence, 48 h | Potency, µM (highest dose often 46.1 µM), for inactives: top-dose activity, negative = less viability, actives largely listed as cytotoxic | 360,000 compounds, 1.6% hits | AID 686970, 2013;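 further: NT is the 2HG producing partner of a matched IDH1 knockdown line; 0% = DMSO-treated cells and -100% = media-only wells without cells; nearly all actives have a fitted effect of over 55% in size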
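Fibrosarcoma NT cells, 750 per well in 5% FBS RPMI, were exposed to compound for 48 hours. Viability: CellTiter-Glo luminescence.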
TDP1 cell noCPT: qHTS for Inhibitors of human tyrosyl-DNA phosphodiesterase 1 (TDP1): qHTS in cells in absence of CPT; DT40 Tdp1-/- hTDP1 cells, no CPT, ATP luminescence, 48 h; Potency, µM (titrated, usually from 46.2 µM), inactives show top-dose activity change, negative = growth inhibition, hits mostly inhibitors; 420,000 compounds, 15% hits; AID 686978, 2013; further: nearly all actives have a fitted effect of over 55% in size
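Camptothecin absent (DMSO only). Human TDP1-complemented DT40 knockout cells, 400 cells/well, 37 °C for minimum 48 hr; ATP measured via CellTiter-Glo, 30 min dark incubation, luminescence.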
KB-3-1 tox: qHTS assay for MDR1-selective chemotherapeutics: Primary screen using the parental adenocarcinoma cell KB-3-1; KB-3-1 viability, CellTiter-Glo ATP luminescence, 72 h; Potency, µM (highest dose often 46.1 µM), actives largely listed as cytotoxic; 400,000 compounds, 1.4% hits; further: nearly all actives have a fitted effect of over 60% in size
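Parental KB-3-1 viability, qHTS format: 72 h compound exposure, 37 °C; CellTiter-Glo; media-only wells and DMSO plates as controls; concentration-effect fits on corrected data.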
HT1080 IDH1KD tx: qHTS for induction of synthetic lethality in tumor cells producing 2HG: qHTS for the HT-1080-IDH1KD cell line. HT-1080 IDH1 knockdown viability, ATP luminescence, 48 h. Potency, µM (series often up to 46.1 µM), for the others: top-dose activity, negative = toxicity, usual class: cytotoxic. 360,000 compounds, 2% hits. AID 686971, 2013;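 further: 0% = DMSO wells and -100% = cell-free medium wells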
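Using the IDH1-knockdown HT-1080 line run in the same batch and compound series as the NT line, viability after 48 h at 37 °C was determined by CellTiter-Glo luminescence and expressed as % activity.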
Numbers without * were called inactive; i = inactive; ? = inconclusive; / = no result shown; [ ] = dose if it differs, or a comment. This is a sample that favours compounds with a hit; in the whole collection about 19% have one here. The call rests on the fitted dose curve; in most records, active means well fitted curve in the direction sought with a large enough effect; inconclusive means small, poorly fitted or top-dose-only effect, or another doubt; inactive means no such curve, though single readings can be large; an effect the other way counts as inactive or inconclusive. Unless noted, on the % scale 0 is the no-effect control and ±100 the full control effect; potency means the concentration at half of the fitted maximal effect.

SMILES | TDP1 cell CPT | KB-V1 cytotox | HT1080NT lethal | TDP1 cell noCPT | KB-3-1 tox | HT1080 IDH1KD tx
O=C(Nc1cccc(Cl)c1)c1ccc(F)c(S(=O)(=O)N2CCN(c3ccccn3)CC2)c1 | 23µM* | ? | -19% | 18µM* | ? | ?
CC(C)N(Cc1ccccc1)C(=O)COC(=O)c1ccc(O)cc1 | -5% | i | 5% | -1% | i | 0%
COc1ccc(-c2c(C)nn3c(C(F)(F)F)cc(-c4ccccc4)nc23)cc1 | ? | i | / | ? | i | /
Brc1ccccc1OCCCCCN1CCOCC1 | 2% | ? | -20% | ? | i | 0%
Nc1nc2n(n1)C(c1ccc(Cl)cc1)CC(c1ccc(F)cc1)N2 (configuration not stated) | ? | i | -4% | ? | i | -8%
O=[N+]([O-])c1ccc(N2CCN(C(=S)Nc3ccc(F)cc3F)CC2)cc1 | 6.5µM* | ? | -13% | 8.2µM* | i | -3%
COc1ccc(OCCCC(=O)N(C)CC(=O)Nc2c(C)cccc2C)cc1 | -11% | i | -3% | -6% | i | -1%
O=C(N/N=C/c1cccnc1)c1cc(-c2cccs2)nc2ccccc12 | ? | ? | ? | 16µM* | 16µM* | ?
CC1CCCCC12NC(=O)N(CC(=O)Nc1cccnc1)C2=O (configuration not stated) | 0% | i | 12% | -2% | i | 9%
CCn1cc(S(=O)(=O)c2ccccc2)c(=O)c2cc(F)c(N3CCCCCC3)cc21 | ? | i | / | ? | i | /
C=CCC[C@@H](Cc1ccc(F)cc1)C(=O)OC[C@H](Cc1c[nH]c2ccccc12)NC(=O)[C@H](CC=C)CC(=O)NCCO | ? | i | -30% | ? | ? | -14%
COCCNC(=O)c1cnc2sc(N3CCC(C)CC3)nn2c1=O | -5% | i | / | -5% | i | /
COc1ccc(N2C(=O)C(CN3CCCCC3)C2c2ccccc2)cc1 (configuration not stated) | ? | i | 4% | 13µM* | i | -2%
COCc1ccc(C(=O)N2CCOc3c(cc(-c4cc(C)c5cccc(OC)c5n4)cc3OC)C2)o1 | 13%[9.04 µM] | / | / | -8% | / | /
O=C(Nc1ccc(S(=O)(=O)N2CCOCC2)cc1)c1ccc(Cl)s1 | 23µM* | i | ? | ? | ? | -27%
CCCc1cc(C(=O)OC)c2ccccc2n1 | -23% | i | -1% | ? | i | 8%
CCC1CN(C(=O)N2CCC(C(=O)NCCc3ccccc3)CC2)c2ccccc2O1 (configuration not stated) | ? | i | 15% | 8.2µM* | i | -1%
Cc1cc(N2CCCCC2)nc2ccc(NC(=O)CCC(=O)N3CCN(c4ccccc4)CC3)cc12 | ? | i | / | 21µM* | i | /
O=C(CC12CC3CC(CC(C3)C1)C2)NCC(c1ccc(F)cc1)N1CCOCC1 (configuration not stated) | 26µM* | i | -16% | ? | i | -9%
Cc1ccc(NC(=O)C2=C(O)c3sccc3N(C)S2(=O)=O)cc1 | ? | i | 2% | 21µM* | i | 0%
CCOC(=O)c1c(N)sc2c1CCC1C(=O)N(C3CCCCC3)C(=O)C21 (configuration not stated) | ? | ? | -6% | 26µM* | i | -21%
C#CCOCCOCCOCCNc1nc(N2CCN(C(=O)CCCCCCCCCCNC(=O)[C@@H](CCC(=O)O)n3cc(CCCCCN)nn3)CC2)nc(N2CCN(C(=O)CCCCCCCCCCNC(=O)[C@H](CCCCN)n3cc(C[C@@H](C)CC)nn3)CC2)n1 | ? | i | ? | ? | i | ?
CC1CCN(CCCOc2ccc(OCc3ccccc3)cc2)CC1 | ? | i | ? | ? | i | ?
CCCOc1ccc(C(=O)NNC(=S)NC(=O)c2ccco2)cc1 | 3.3µM* | i | ? | 2.9µM* | 9.2µM* | 23µM*
Cc1[nH]n(C(N)=S)c(=O)c1N=Nc1ccc([N+](=O)[O-])cc1Cl | ? | i | ? | 2.9µM* | i | 0%
SMILES | TDP1 cell CPT | KB-V1 cytotox | HT1080NT lethal | TDP1 cell noCPT | KB-3-1 tox | HT1080 IDH1KD tx
Cc1cccc(NC(=O)c2ccc(-n3cnc4cccnc43)cc2)c1C | / | i | / | / | ? | /
O=C1N[C@H](Cc2ccccc2)COC(=O)[C@@H](Cc2ccc(F)cc2)C/C=C\C[C@H]1CC(=O)N(CCO)Cc1ccccc1 | ? | i | ? | 26µM* | i | -23%
CC1(C)CC(CC(=O)Nc2ccc([N+](=O)[O-])cc2)C(=O)O1 (configuration not stated) | 4% | i | 6% | 1% | i | 1%
C/C(N)=C(/C#N)C(=O)CSc1nc2ccccc2c(=O)n1Cc1ccc(C)cc1 | -29% | ? | ? | ? | ? | 16µM*
O=C1NC(c2ccncc2)Nc2ccccc21 (configuration not stated) | -10% | i | 0% | -1% | i | -3%
COCCOC(=O)C1=C(C)Nc2ncnn2C1c1ccccc1 (configuration not stated) | -15% | i | ? | -5% | i | -1%
COc1ccc(CN2C(=O)c3ccccc3C(/C=N\OCc3ccc(C)cc3)C2=O)cc1 (configuration not stated) | 21µM* | ? | -21% | 21µM* | 21µM* | -22%
C=CCn1c(SCC(=O)c2ccc(O)c(O)c2)nnc1-c1cccc(Cl)c1 | 15µM* | i | -12% | 15µM* | i | -2%
CCCCNC(=S)NNC(=O)CCn1nc(C)c(Br)c1C | 6.3µM* | i | 0.89µM* | 5.6µM* | i | 1.1µM*
COc1ccc(Cn2cccc(NC(=O)Nc3ccc(F)cc3)c2=O)cc1 | -16% | i | -12% | -8% | i | -15%
Cc1ccc(Cl)cc1NC(=O)Cn1c(=O)oc2cc(S(=O)(=O)N3CCCC3)ccc21 | 23µM* | / | / | 9.2µM* | / | /
COc1ccccc1CN(C)C(=O)c1cccc(S(=O)(=O)N2CCCC2)c1 | ? | ? | 5% | -10% | i | 6%
CCN(CC)C1CCN(C(=O)c2cnn(-c3nccc(-c4ccco4)n3)c2C(C)C)C1 (configuration not stated) | -1%[9.04 µM] | / | / | 1% | / | /
Cc1cccc(NC(=O)C2CCCN(S(=O)(=O)c3ccc4c(c3)CCCC(=O)N4)C2)c1 (configuration not stated) | / | i | / | / | i | /
